Tau FP inhib: qHTS for Inhibitors of Tau Fibril Formation, Fluorescence Polarization. 0.39% of 280,000 active. K18 P301L tau heparin fibrillization, Alexa594 FP, 6 h. Potency, µM (series often up to 57.7 µM), usual class: inhibitors; also: nearly all actives have a fitted effect of over 55% in size
Target sequence (P10636 561-689 P618L limits assumed): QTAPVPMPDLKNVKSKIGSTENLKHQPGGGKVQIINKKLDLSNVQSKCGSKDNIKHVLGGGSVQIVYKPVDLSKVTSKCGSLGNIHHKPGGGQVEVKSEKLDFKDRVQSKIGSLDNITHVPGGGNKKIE
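Human K18 P301L fragment (15 uM unlabeled plus 0.24 uM Alexa 594-labeled) in 100 mM sodium acetate pH 7 with compound, aggregation induced by 20 uM heparin for 6 hr at 37 C. ThT (30 uM) added for 1 hr, then Alexa 594 FP read.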
Tau fluor cs: Counterscreen qHTS for Inhibitors of Tau Fibril Formation, Fluorescence Polarization | tau K18 P301L Alexa594 fluorescence, heparin fibrillization | Potency, µM (doses to about 57.7 µM) | 0.93% of 280,000 active; also: nearly all actives have a fitted effect of over 55% in size
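Human tau K18 P301L (15 uM unlabeled, 0.24 uM Alexa 594-labeled) in 100 mM sodium acetate pH 7 with 20 uM heparin, 6 hr at 37 C. ThT 30 uM added, 1 hr ambient; Alexa 594 FP and total fluorescence read at 555/632 nm.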
G9a inh: qHTS Assay for Inhibitors of Histone Lysine Methyltransferase G9a; Histone-lysine N-methyltransferase EHMT2 (Homo sapiens), Q96KQ7; G9a H3K9 monomethylation, AlphaScreen, 2 h; Potency, µM (series often up to 102 µM), most hits filed as inhibitors; 8.8% of 350,000 active; also: nearly all actives have a fitted effect of over 75% in size
Target sequence (Q96KQ7 913-1193 limits assumed): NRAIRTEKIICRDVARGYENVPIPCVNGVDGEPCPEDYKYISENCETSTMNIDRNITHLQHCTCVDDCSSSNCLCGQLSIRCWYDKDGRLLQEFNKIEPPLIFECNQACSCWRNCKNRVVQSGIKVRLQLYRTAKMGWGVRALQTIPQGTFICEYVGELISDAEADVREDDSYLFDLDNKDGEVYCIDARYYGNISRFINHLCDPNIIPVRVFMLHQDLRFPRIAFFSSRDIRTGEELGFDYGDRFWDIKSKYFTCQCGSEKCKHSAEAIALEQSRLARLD
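G9a (20 nM) preincubated 15 min RT with compounds, then 500 nM biotinylated H3K9 peptide and 20 uM SAM added; 2 h RT reaction. Monomethyl-H3K9 product detected by AlphaScreen with anti-H3K9me1 antibody, streptavidin donor and anti-rabbit IgG acceptor beads.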
Tau ThT inhib: qHTS for Inhibitors of Tau Fibril Formation, Thioflavin T Binding. Microtubule-associated protein tau (Homo sapiens), P10636. recombinant tau K18 P301L, heparin-induced fibrillization, ThT fluorescence. Potency, µM (highest dose often 57.4 µM), actives largely listed as inhibitors. 2.1% of 270,000 active. AID 1460, 2008; also: nearly all actives have a fitted effect of over 55% in size
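Fibril formation assay: tau K18 P301L at 15 uM with trace Alexa 594 label, heparin inducer 20 uM, pH 7 sodium acetate buffer, 37 C for 6 hr; endpoint ThT signal.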
Sfp inh: qHTS Assay for Inhibitors of Bacillus subtilis Sfp phosphopantetheinyl transferase (PPTase); AID 1490, 2009; Biochemical Sfp PPTase activity, qHTS; 3.5% of 310,000 active; Potency, µM, most hits filed as inhibitors;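 also: the enzyme is Sfp with the accession as filed and its product quenches rhodamine fluorescence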
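Buffer: 50 mM Hepes-Na pH 7.6, 10 mM MgCl2, 0.01% Nonidet P-40, 0.01% BSA. Enzyme 15 nM, pre-exposed to compound 15 min; substrates then added and fluorescence change tracked over 30 min.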
FBPA coupling cs: qHTS Assay for Inhibitors of Fructose-1,6-bisphosphate Aldolase from Giardia Lamblia: Coupling assay counterscreen; activity change, negative = inhibition, % at 58.2 µM, hits read low; coupling enzyme system counterscreen, AmpLite Red fluorescence; AID 2472, 2010; 0.67% of 290,000 active; in the data active = activity change below about -30%
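Activity here indicates interference with the coupling reaction, not aldolase inhibition. Compounds at 57.5 uM final met coupling enzymes for 10 min at RT; substrate and AmpLite Red detection followed, with a 525/598 nm fluorescence read after 20 min.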
Of the large screens only hits and unclear results are named; the others gave an inactive call; ! = a repeat was not active; [ ] = remark or other dose. Shown are actives, neighbours in structure and some others; about 11% of the full set was active somewhere. Unless noted, calls follow the shape of the dose curve; as a rule, active = well fitted curve in the direction sought with a large enough effect; inconclusive = small, poorly fitted or top-dose-only effect, or another doubt; inactive = no such curve, though single readings can be large; an effect the other way counts as inactive or inconclusive.

COC(=O)c1ccc(-n2c(C)cc(C(=O)CSc3cccc[n+]3[O-])c2C)cc1	G9a inh 50.1µM
COc1ccc2c(c1OC)C(=O)N1C2SC(C)(C)[C@H]1C(=O)NC(C)C (stereo partly specified)	none (no result: Tau FP inhib, Tau fluor cs, Tau ThT inhib)
O=C(C1CCN(S(=O)(=O)c2cccc3cccnc23)CC1)N1CCN(C2CCCCC2)CC1	G9a inh 35µM
COc1cc(SC)ccc1C(=O)NC1CCCCC1	G9a inh 1.1µM
Cc1ccc(N2C(=O)CC(N3CCN/C3=C3\CC/C(=C\c4ccccc4)C3=O)C2=O)cc1 (stereo unspecified)	none
Cc1ccccc1N1CCN(C2=NC(=O)/C(=C\c3cccs3)S2)CC1	G9a inh 50µM, Tau ThT inhib inconclusive
O=C(Nc1cc(C(F)(F)F)ccc1Cl)C(Sc1cccc[n+]1[O-])c1ccccc1 (stereo unspecified)	G9a inh 8.9µM
CCN(CC)c1ccc(/C=C/c2ccc3ccc(OC)cc3[n+]2CC)cc1	G9a inh 25.1µM (no result: Tau FP inhib, Tau fluor cs, Tau ThT inhib)
CCOc1ccc(-n2c(=S)sc3c(=O)[nH]c(SCC(=O)C(C)(C)C)nc32)cc1	Tau ThT inhib inconclusive
Cc1ccc([N+](=O)[O-])cc1-c1ccc(/C=C(\C#N)c2[nH]nc(N)c2C#N)o1	Tau FP inhib inconclusive, Tau fluor cs inconclusive, Tau ThT inhib 8.9µM
Cc1ccc(C(=O)Nc2cccc([N+](=O)[O-])c2)cc1S(=O)(=O)Nc1ccc(C(=O)O)cc1	none
CCOC(=O)c1ccc2c(c1)nc(SC/C(O)=C(\C#N)c1nc3ccccc3[nH]1)n2CC	G9a inh 50µM, Tau ThT inhib inconclusive
CC(C)(C)c1nn(-c2ccccc2)c2[nH]c(=O)c(C=O)cc12	G9a inh inconclusive (no result: Tau FP inhib, Tau fluor cs, Tau ThT inhib)
O=C(Nc1ccc(N2CCCCCC2)cc1)c1ccc[nH]1	none (no result: Tau FP inhib, Tau fluor cs, Tau ThT inhib, Sfp inh, FBPA coupling cs)
Cc1cccc(NC(=S)NC2CCCCC2)n1	G9a inh 0.89µM, Sfp inh 50µM
COc1ccc(CCNC(=O)Cn2nnc(-c3ccc(Cl)cc3)n2)cc1OC	none (no result: Sfp inh, FBPA coupling cs)
O=C1C2=C(CCCC2)C(=O)N1c1cccc(OCCBr)c1	G9a inh 40µM
O=C(Oc1ccccc1F)c1ccc2c(=O)n3c(nc2c1)CCC3	G9a inh 63µM (no result: Tau FP inhib, Tau fluor cs, Tau ThT inhib, Sfp inh, FBPA coupling cs)
CC1=NN(S(=O)(=O)c2ccc(Cl)cc2Cl)C(=O)c2ccccc2O1	none
C=CCSc1nnc(NC(=O)c2nc(SCC)ncc2Cl)s1	G9a inh 7.9µM
CC(=O)N(C(C)=O)N1C(=O)c2cccc3c(N4CCOCC4)ccc(c23)C1=O	none
COc1ccccc1Nc1ncccc1C(=O)O	none
COc1ccc(S(=O)(=O)N2CCN(C(=S)Nc3ccc(S(N)(=O)=O)cc3)CC2)cc1	G9a inh 79µM (no result: Tau FP inhib, Tau fluor cs, Tau ThT inhib)
COc1cc(OC)c(NC(=O)C(Cc2ccccc2)NS(=O)(=O)c2cccc3nsnc23)cc1Cl (stereo unspecified)	Tau fluor cs inconclusive (no result: Sfp inh, FBPA coupling cs)
CCc1cc2c(N=Nc3c(O)[nH]c4ccccc34)ncnc2s1	Tau ThT inhib inconclusive
Cc1oc(-c2ccccc2F)nc1CS(=O)(=O)CC(=O)N1CCN(c2ccc(Cl)cc2)CC1	G9a inh inconclusive, Tau ThT inhib inconclusive (no result: Sfp inh, FBPA coupling cs)
Cn1c(SCc2ccc(Cl)cc2)nnc1C1CC1	G9a inh 32µM, Tau ThT inhib inconclusive
COc1cccc(Cn2c(=O)c(-c3cccs3)nc3cnc(N(C)C)nc32)c1	none (no result: Tau FP inhib, Tau fluor cs, Tau ThT inhib)
COc1ccc(NC(=O)C(C)N2CCN(C)CC2)cc1 (stereo unspecified)	G9a inh inconclusive, Sfp inh 63µM (no result: Tau FP inhib, Tau fluor cs, Tau ThT inhib)
Cc1ccc(CNC(=O)CCC2CCCN(Cc3cc4ccccc4o3)C2)o1 (stereo unspecified)	G9a inh inconclusive (no result: Tau ThT inhib)
O=C(c1cc(-c2ccco2)nn1-c1cccc(Cl)c1)N1CCCCC1	Tau FP inhib inconclusive, G9a inh 3.2µM, Tau ThT inhib 28µM, Sfp inh 8.9µM
COc1cccc(Nc2nc(-c3sc(NC(=O)c4ccco4)nc3C)cs2)c1	Tau FP inhib inconclusive, Tau fluor cs inconclusive, G9a inh 40µM, Tau ThT inhib 10µM
CCC(=O)C1=C(c2ccc(F)cc2)N(C(=O)CC)n2c(nnc2C2CCCCC2)S1	Tau ThT inhib inconclusive (no result: Sfp inh, FBPA coupling cs)
CCc1nc2ccc(C(=O)N(C)CC(=O)Nc3cccc(F)c3)cc2nc1CC	none (no result: Tau FP inhib, Tau fluor cs, Tau ThT inhib, Sfp inh, FBPA coupling cs)
CC(=O)C1=C(c2ccc(Cl)cc2)N(C(C)=O)n2c(nnc2C2CCCCC2)S1	Tau ThT inhib inconclusive (no result: Sfp inh, FBPA coupling cs)
CC(C)C[C@H](NC(=O)NCc1ccc(Cl)cc1)C(=O)O	G9a inh 35µM
COC(=O)CCC(=O)OC1(C)C(=O)C=C2C=C(C3CC3)N(C(CO)CO)C=C2C1=O (stereo unspecified)	FBPA coupling cs -39!
Cc1ccc(Cl)cc1NC(=O)c1sc(-n2nc(C)c(Cc3ccc4c(c3)OCO4)c2C)nc1C	none (no result: Sfp inh, FBPA coupling cs)
CCOc1ccccc1NC(=O)C1CCN(S(=O)(=O)Cc2ccccc2)CC1	none (no result: Sfp inh, FBPA coupling cs)
Cc1ccc(C(=O)NC2CCN(CC(=O)NC3CCC(C)CC3)CC2)cc1 (stereo unspecified)	none (no result: Tau FP inhib, Tau fluor cs, Tau ThT inhib)
CCn1cnc2cc(NCc3ccc(C)cc3)ccc21	G9a inh 1.58µM, Tau ThT inhib inconclusive
CCCC(=O)NC(C)c1nc2ccccc2n1Cc1ccccc1 (stereo unspecified)	none (no result: Sfp inh, FBPA coupling cs)
COc1ccc(-c2cc(C(C)=O)c(C)n2CCC(=O)Nc2ccc(C)cc2Cl)cc1	none (no result: Sfp inh, FBPA coupling cs)
Cc1cc(C)c(C#N)c(SCC(=O)N2CCCCC2)n1	Tau FP inhib inconclusive, G9a inh 14µM, Sfp inh 32µM

Screening results: PubChem BioAssay, National Center for Advancing Translational Sciences (NCATS)
